Assay outcomes (PubChem)
Most compounds without a hit are left out; they make up all but 7% or so of the library.
IL-1B inflam inh: blocks inflammasome-driven IL-1 beta release | THP-1 LPS/ATP IL-1B secretion, AlphaLISA, 16 h; stronger effect = lower value | activity change, % at 57.5 µM | hit rate 4.7% among 360,000 | AID 743279; in the data active = activity change below about -50%; inconclusive = mostly about -30% to -49%; also: % is scaled to controls: 0 for no effect and ±100 for the full control effect
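THP-1 cells pretreated 1 hr with compounds (up to 57.5 uM final), then stimulated with LPS (250 ng/mL final) plus ATP (1.25 mM final); secreted IL-1B measured by AlphaLISA after 16 hr, decreased signal indicating inhibition.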
ATXN2 expr inh: ATXN2 expression inhibition; Potency, µM (top dose mostly 57 µM), for the others: top-dose activity change, negative = inhibition, actives largely listed as inhibitors; HEK-293 ATXN2-luciferase reporter, luminescence, 24 h; AID 1745845; hit rate 0.72% among 360,000; also: potency is read from the fitted curve at half-maximal effect; % is scaled to controls: 0 for no effect and ±100 for the full control effect; nearly all actives have a fitted effect of over 55% in size
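qHTS (up to 57 uM final) was run with 24 h compound exposure of reporter cells at 37 °C. Each well was multiplexed: SteadyGlo luminescence measured ATXN2-luciferase expression after a fluorogenic Gly-Phe-AFC viability readout (25 uM final).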
a7 integrin act: integrin-mediated muscular dystrophy alleviation activation; hit rate 0.064% among 350,000; Potency, µM (doses to about 38.3 µM), for the others: at the top dose activation, hits mostly activators; alpha7betagal myoblasts, beta-gal FDG fluorescence, 48 h; AID 624291;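 also: potency is read from the fitted curve at half-maximal effect; 100% = response of the positive control SU9516; nearly all actives have a fitted effect of over 60% in size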
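Alpha7betagal+/- myoblasts (passage 13) were plated 16-24 hr, then exposed to compounds (1:260 dilution of DMSO stock) for 48 hours at 37C. After MPER lysis, β-galactosidase reporter activity was read as FDG fluorescence (ex 480/em 540) after 30 minutes.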
DRD3 antagonist: blocks the human D3 dopamine receptor. P35462. D3R cells, DiscoveRx beta-arrestin luminescence, antagonist mode; stronger effect = lower value. max response, negative = inhibition, %. hit rate 2.5% among 360,000; in the data active = max response below about -50%; inconclusive = no clear call, values can overlap the other calls; also: % is scaled to controls: 0 for no effect and ±100 for the full control effect
Target sequence (P35462 whole entry, looked up): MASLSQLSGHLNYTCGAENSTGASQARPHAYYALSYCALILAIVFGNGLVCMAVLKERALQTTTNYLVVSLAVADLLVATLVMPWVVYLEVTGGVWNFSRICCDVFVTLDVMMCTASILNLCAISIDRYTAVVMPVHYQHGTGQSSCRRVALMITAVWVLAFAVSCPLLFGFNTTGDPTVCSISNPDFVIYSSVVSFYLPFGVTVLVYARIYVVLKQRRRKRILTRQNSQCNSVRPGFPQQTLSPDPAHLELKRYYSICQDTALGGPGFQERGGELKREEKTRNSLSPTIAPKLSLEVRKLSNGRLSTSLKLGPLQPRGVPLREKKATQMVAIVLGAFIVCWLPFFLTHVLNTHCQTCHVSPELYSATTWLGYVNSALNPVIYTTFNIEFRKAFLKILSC
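Cells plated overnight at 1500 cells/well, then exposed to library compounds with dopamine controls for 90 minutes at 37 degrees C. DiscoveRx reagent added for 30–60 minutes at room temperature; luminescence read, quantitative HTS format.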
DRD3 agonist: D3 dopamine receptor (human) agonism. hit rate 0.58% among 410,000. P35462. D3R DiscoveRx beta-arrestin cells, luminescence, 90 min. max activation, %; in the data active = max activation above about 30%; also: 0% is about no effect
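Cells at 1500/well, incubated overnight, then treated with pinned compounds (dopamine as control) for 90 min at 37 degrees C. DiscoveRx reagent added for 30 - 60 minutes at room temperature; luminescence read.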
S2 tox: viability counter-screen for ATXN expression inhibitors; AID 651635; hit rate 0.49% among 400,000; S2 cells (HEK-293 line with an ATXN2-luciferase reporter) viability, CellTiter-Fluor protease fluorescence, 24 h; Potency, µM (doses to about 56.7 µM), most hits filed as cytotoxic; also: potency is read from the fitted curve at half-maximal effect; nearly all actives have a fitted effect of over 40% in size
An asterisk follows results filed as active; i = inactive; ? = inconclusive; . = not tested or not shown; ! = a repeat was not active. Unless noted, calls follow the shape of the dose curve; as a rule, active = well fitted curve in the direction sought with a large enough effect; inconclusive = small, poorly fitted or top-dose-only effect, or another doubt; inactive = no such curve, though single readings can be large; an effect the other way counts as inactive or inconclusive.

SMILES	IL-1B inflam inh	ATXN2 expr inh	a7 integrin act	DRD3 antagonist	DRD3 agonist	S2 tox
CCOC(=O)c1ccccc1NC(=O)CSc1nnc(Cc2cccn2C)n1-c1ccc(C)cc1	-21	0%	-54%	21	39*	i
CS(=O)Cc1cc(Oc2ccccc2)nc(-c2ccncc2)n1 (stereo not given)	26	1%	-19%	-13	1	i
CCN1CCN(Cc2ccc(NC(=O)c3ccc(C)c(/C=C/c4cnc(Nc5cc(N6CCNCC6)nc(C)n5)cn4)c3)cc2C(F)(F)F)CC1	-100*	13µM*!	-66%	?	-5	i
COC(=O)c1ccc(CN2CCCC(CO)(Cc3ccccc3F)C2)cc1 (stereo not given)	2	3%	17%	-88*	-19	i
N#CC1=C(N)C(C#N)(C#N)C2(C(=O)Nc3ccccc32)C2CCCC=C12 (stereo not given)	-53*	-8%	3%	9	-10	i
CCCCc1nc2ccc(S(=O)(=O)O)cc2[nH]1	1	2%	13%	2	14	i
CCSc1nc(COC(=O)NC)c(COC(=O)NC)n1C	0	-34%	23%	28	-13	i
O=C(COC(=O)C12CC3CC(CC(C3)C1)C2)Nc1ccc(OC(F)F)cc1	?	.	-25%	-18	1	.
COc1cccc(CN(C)C(=O)c2[nH]c(C)c(C(C)=O)c2C)c1OC	53	-13%	0%	1	12	i
CN(C)CCOc1ccc2c(c1)C(=O)C(=Cc1ncc([N+](=O)[O-])n1C)C2	-51*	.	-67%	-9	-4	?
Clc1ccc(-c2nc3cnccn3c2NC2CCCC2)cc1	27	?	13%	24	-1	.
COC(=O)[C@]1(Cc2ccccc2)N[C@H](CN(C)C(=O)Nc2ccc(OC)cc2)[C@@H]2C(=O)N(C)C(=O)[C@@H]21	5	3%	-2%	-53*	4	i
CCCCN(C)C(=O)C1CCC(Cn2c(=O)[nH]c3ccsc3c2=O)CC1 (stereo not given)	.	-6%	.	.	-13	i
Cc1nc2ccccn2c(=O)c1CCN1CCC(C(=O)c2ccc(F)cc2)CC1	7	-14%	.	-112*	-95	i
Cc1ccc(C)c(N(C(=O)Cn2nnc(-c3cccs3)n2)C(C(=O)NC2CC2)c2ccc(C)o2)c1 (stereo not given)	18	2%	16%	-9	8	i
CC(=O)OC(C(=O)N1CCN(c2ccc(F)cc2)CC1)c1ccccc1 (stereo not given)	11	-8%	39%	-3	-4	i
COc1ccc(C(=O)Nc2ccc(-c3cc(C(F)(F)F)nn3-c3ccccc3)cc2)cc1OC	.	?	.	.	59*	i
Cc1ccnc(NS(=O)(=O)c2cccc([N+](=O)[O-])c2)c1	-9	.	18%	-13	3	i
COc1ccc(OC)c(NC(=O)c2cccc(N3C(=O)C4C5CCC(C5)C4C3=O)c2)c1 (stereo not given)	0	-22%	-20%	-1	11	i
CC(C)(C)NC(=O)C(c1ccc(-c2ccccc2)cc1)N(C[C@H]1CC[C@@H]([C@@H]2CC[C@H](CO)O2)O1)C(=O)c1ccc2ccccc2c1 (stereo not given in full)	-54*	?	0%	-7	-21	20µM*
CCCn1ncc2c(Nc3ccc(C)c(C)c3)ncnc21	-64*	48%	2%	8	12	i
Cc1cccc(NC(=O)COc2ccc(Br)cc2)n1	-19	23%	20%	?	-10	i
O=C(COc1ccc2ccccc2c1)Nc1ccc(Cc2ccncc2)cc1	18	-19%	-26%	-16	-9	i
CN(C)c1nc(-c2ccccc2)nnc1C(F)(F)F	32	6%	-6%	-64*	3	i
COc1ccc(N(CC(=O)Nc2ccccc2C(F)(F)F)C2=NC3CS(=O)(=O)CC3S2)cc1 (stereo not given)	-60*	12%	-1%	35	4	i
SMILES	IL-1B inflam inh	ATXN2 expr inh	a7 integrin act	DRD3 antagonist	DRD3 agonist	S2 tox
Cc1ccc(N(Cc2ccccc2)C(=O)c2cccc(F)c2)cc1	-61*	1%	-37%	4	-21	i
Cn1c(=O)c2c(nc(N3CCOCC3)n2Cc2ccccc2Cl)n(C)c1=O	.	-10%	.	.	-1	i
O=C1CN(C(=O)CSc2nc3ccccc3c(=O)n2Cc2ccc(F)cc2)c2ccccc2N1	-71*	-30%	-14%	-3	4	i
O=C(c1ccccc1)N1CCN(c2ccc([N+](=O)[O-])c(N3CCOCC3)c2)CC1	-15	0%	30%	-5	18	i
CCOC(=O)Cn1c(=O)oc2cc(S(=O)(=O)Nc3c(C)cc(C)cc3C)ccc21	-10	-23%	1%	?	-7	i
CCCCCn1c(=O)[nH]c2cc(C(=O)NCCN3CCC(C)CC3)ccc2c1=O	-4	0%	8%	6	-28	i
CC1CCCCC1NC(=O)CCCCn1c(=O)[nH]c2ccsc2c1=O (stereo not given)	12	-7%	-6%	-6	5	i
C=CCn1c(O)c(N=Nc2ccccc2O)c2ccccc21	?	-5%	-25%	0	-10	i
Cc1csc(NC(=O)C2C3C=CC(C3)C2C(=O)O)n1 (stereo not given)	-6	-3%	2%	21	-4	i
NCC(c1ccc(Cl)cc1Cl)c1c[nH]c2ccccc12 (stereo not given)	-88*	-39%	-75%	-2	4	i
COC(=O)c1cc(Nc2cc(C)c3ccc(O)cc3n2)cc(C(=O)OC)c1	-65*	-26%	-39%	10	-10	i
Cc1ccc2nc(-c3ccc(SCC(=O)Nc4nnc(C)s4)nc3)[nH]c2c1	-95*	?	-45%	-6	-24	.
CCCCCCOc1ccc(/C(C)=N/NC2=NCCN2)cc1[N+](=O)[O-]	-92*	.	-5%	-23	-6	18µM*
CCn1c2ccccc2c2cc(CNCc3ccc(OC)cc3OC)ccc21	-88*	?	-66%	-16	-13	.
CCN1CCN(c2ccc(S(=O)(=O)N3CCCCC3)cc2NC(=O)COc2ccc(F)cc2Cl)CC1	?	?	-65%	-11	-15	i
CC(=O)c1cc2c(cc1NC(=O)CSc1nc3ccc(C)cc3[nH]1)OCO2	-74*	-18%	-29%	-26	9	.
CC(=O)Nc1ccc(NC2=Nc3ccccc3N3C2=Nc2c(c(C)nn2-c2ccccc2)C3c2ccccc2)cc1 (stereo not given)	22	7.9µM*	-52%	7	34*	?
